# Compound activity deposited in PubChem BioAssay by National Center for Advancing Translational Sciences (NCATS).
# Most compounds without a hit are left out; they make up all but 21% or so of the library.
# Shiga toxin inh = Shiga toxin inhibition; Vero cells, Shiga toxin protein synthesis inhibition reporter; inhibition, % at 38.7 µM; 290,000 compounds, 9.2% hits; AID 2315; in the data active = inhibition mostly above about 28%, no sharp cut-off; inactive = mostly below about 43%; note: 0% is about no effect
# CHX counter = affects cycloheximide protein synthesis inhibition readout, counter-screen; cell reporter, cycloheximide protein synthesis inhibition counterscreen; max response, %; 300,000 compounds, 12% hits; AID 2314; in the data active = max response mostly above about 13%, no sharp cut-off; inactive = mostly below about 14%; note: read at 38.3 µM for the half of the compounds with a filed dose; 0% is about no effect
# Pf growth 48h = P. falciparum growth inhibition at 48 hours (one generation). P. falciparum luciferase growth in erythrocytes, 48 h. Potency, µM (highest dose often 28.7 µM), inactives show top-dose activity change, negative = inhibition, usual class: inhibitors. 310,000 compounds, 5.9% hits. AID 504832; note: potency is the fitted concentration of half-maximal effect; % is set by controls: 0 for no effect and ±100 for the full control effect
#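 Here the parasites carry a stable luciferase gene and grow inside erythrocytes in Albumax-based RPMI medium with compound for one erythrocytic cycle. Activity is scored as loss of luminescent signal.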
# Pf growth 96h = P. falciparum growth inhibition at 96 hour, primary screen for plastid delayed-death inhibitors. AID 504834. P. falciparum luciferase reporter growth, 96 h. 320,000 compounds, 6.9% hits. Potency, µM (highest dose often 28.7 µM), for the others: at the highest dose activity change, negative = inhibition, usual class: inhibitors; note: potency is the fitted concentration of half-maximal effect; % is set by controls: 0 for no effect and ±100 for the full control effect
#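 Two-generation exposure (96 h) targets delayed-death phenotype. Reporter parasites carrying integrated firefly luciferase, in red cells at 2% hematocrit and 0.05% parasitemia final, kept at 37 C, 5% CO2; luminescence loss indicates inhibition.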
# The depositor's hits bear a star; i = inactive; ? = inconclusive; . = no result shown; + = active, no number; [ ] = remark or other dose. Unless noted, calls come from the whole dose curve; as a rule, active = well fitted inhibition curve with a large enough effect; inconclusive = small, poorly fitted or top-dose-only effect, or another doubt; inactive = no such curve, though single readings can be large or run the other way.
SMILES,Shiga toxin inh,CHX counter,Pf growth 48h,Pf growth 96h
COc1ccccc1NC(=O)NCCC1=CCCCC1,-3,2,?,81%
Cc1cccc(C)c1NC(=S)NN(Cc1ccccc1)c1ccccc1,-4,-4,.,4.7µM*
CCOC(=O)C1=C(C)Nc2sc(C(=O)c3ccc(C)cc3)c(N)c2C1c1ccc(C(=O)OC)cc1 (stereo unspecified),3,-3,12µM*,5.2µM*
N/C(=N\OC(=O)CCCc1ccccc1)c1cccc([N+](=O)[O-])c1,-5,7,10%,-14%
CCNCc1nc2cc(Cl)ccc2c(=O)[nH]1,-15,-7,3%,35%
O=C(NCCN1CCCCC1)/C(=C/c1ccco1)NC(=O)c1ccccc1,14,-5,2%,6.6µM*
O=C(N/N=C/c1cccs1)c1cnccn1,32*,13,14%,43%
O=C(CCS(=O)(=O)c1ccccc1)N1CCOCC1,53,31*,56%,-15%
Cc1nn(-c2ccccc2)c(Cl)c1/C=N/O,-1,-4,0%,?
COc1ccccc1C(c1c(N)n(C)c(=O)n(C)c1=O)C(C)[N+](=O)[O-] (stereo unspecified),94*,44*,?,-4%
O=C(N/N=C\C=C\c1ccco1)c1cc(-c2ccc3ccccc3c2)n[nH]1,+,24*,-10%,4%
Cn1nc(C(=O)NCC2CCCO2)c2ccccc2c1=O (stereo unspecified),-7,-1,14%,.
COc1ccc(C2CCCN2C(=S)Nc2cccc(Cl)c2)cc1OC (stereo unspecified),11,21,?,45%
CCOc1ccc(CNC2CCCCCCC2)cc1OC,-15,-3,-11%,?
CSc1ncc(Cl)c(C(=O)Nc2c(C)cccc2C)n1,4,-4,2%,4.1µM*
COc1cc(/C=N/Nc2ccccc2)ccc1O,28,16,?,10µM*
CC(CCN1CCN=C1Nc1ccccc1)c1ccccc1 (stereo unspecified),-8,4,3%,?
CCCCC#Cc1cncc(C(=O)N/N=C/c2cccc(OC)c2)c1,-8,-1,?,28%
Cc1c(C(=O)Nc2cccc([N+](=O)[O-])c2)sc2ncn(CC(=O)N3CCOCC3)c(=O)c12,-2,-8,13%,-15%
COc1cccc(N(CC(=O)NCCSc2ccccn2)S(=O)(=O)c2ccccc2)c1,-3,-3,13µM*,5%
Cc1ccc2cc(CN(Cc3ccco3)C(=S)NCC3CCCO3)c(=O)[nH]c2c1 (stereo unspecified),-5,1,-4%,3.7µM*
Cc1ccc2nc(-c3ccc(NC(=O)COC(=O)c4cncc(Br)c4)cc3)sc2c1,64*,39*,250%,301%
Cc1ccc(N=C(NO)c2nonc2N)cc1,95*,46*,?,.
N/C(=N\OC(=O)CCCc1ccccc1)c1cccnc1,40*,21*,-6%,20%
COc1ccc(NC(=O)COc2ccccc2C(=O)NCC(c2ccccc2)N(C)C)cc1Cl (stereo unspecified),5,-4,?,13µM*
SMILES,Shiga toxin inh,CHX counter,Pf growth 48h,Pf growth 96h
CC(C)N(CCc1ccncc1)C(=S)Nc1cccc(Cl)c1,-10,11,17%,28%
Cc1ccc(-c2csc(N/N=C/c3ccco3)n2)c(C)c1,62*,46*,13µM*,37%
CCCCCCCCCC(=O)N1c2ccccc2NC(=O)C1CC(=O)Nc1ccc(C(=O)O)cc1 (stereo unspecified),11,-1,-2%,4%
Cc1cc(NC(=O)C2CC(=O)OC2c2ccccc2)no1 (stereo unspecified),7,3,39%,34%
Cc1noc(C)c1CCC(=O)N1CCCC(N2CCN(c3ccc(F)cc3)CC2)C1 (stereo unspecified),-26,-2,-28%,?
CCOCCOc1cccc(C(=O)NC(c2ccccc2)c2ccccc2)c1,-8,-1,?,2.1µM*
Cc1ccccc1NC(=S)NC(NC(=O)c1ccco1)C(Cl)(Cl)Cl (stereo unspecified),10,10,?,9.3µM*
O=C(N/N=C/C=C\c1ccccc1[N+](=O)[O-])c1ccccn1,75*,61*,110%,91%
Cn1c(=O)[nH]c(=O)c2c1nc(N1CCCCCC1)n2CCCSc1nnnn1-c1ccccc1,-9,-2,?,2.3µM*
CCCCCCc1cc2cc(-c3nnc(-c4ccccc4OC)o3)c(=O)oc2cc1O,-30,-6,3.7µM*,.
COc1ccc(Br)cc1/C=N/Nc1cccc(C(=O)O)c1,51,49*,119%,127%
CC(NC(=O)C(C)N1CCN(S(=O)(=O)c2ccccc2)CC1)c1ccccc1 (stereo unspecified),.,.,-32%,?
CCSC(=O)NC1CCCCC1,12,1,3%,18%
COc1ccc(C(=O)NC(=S)Nc2cccc3ncccc23)cc1[N+](=O)[O-],-4,-2,?,?
CCCc1nc(C)c2c(=O)[nH]c(-c3cc(S(=O)(=O)N4CCN(CC)CC4)ccc3OCC)nn12,.,.,?,7.6µM*
CC(=O)N1Cc2cc([N+](=O)[O-])ccc2Oc2ccccc21,-8,-2,-7%,?
OC(CN1CCN(c2ccccn2)CC1)Cn1c2ccccc2c2ccccc21 (stereo unspecified),0,-4,?,1.9µM*
O=C(NCCc1ccccc1)c1c[nH]c2c(F)cccc2c1=O,29*,23*,26%,-2%
COc1ccccc1-c1cc(C(=O)Nc2cccnc2Cl)no1,-10,-7,9%,21%
CCOc1ccc(CCNC(=O)c2cccc(S(=O)(=O)N3CCCCC3)c2)cc1OCC,.,.,15µM*,?
CC(C)N1CCC(=NNC(=O)c2cccs2)CC1,114*,46*,17%,23%
Cc1ccc(C)c(OCCC(=O)OCC(=O)NCCc2ccc(S(N)(=O)=O)cc2)c1,.,.,2%,34%
COc1cc(C(=O)NCc2nnc(SCC(=O)N3CCOCC3)o2)cc(OC)c1OC,-16,-4,8%,38%
Cc1ccccc1-n1c(SCC(=O)O)nc2sc3c(c2c1=O)CCCC3,2,-9,6%,?
CCC1CC=CC2C1C(=O)N(Cc1ccccc1)C2c1ccc2ccccc2c1 (stereo unspecified),-3,-5,.,.
SMILES,Shiga toxin inh,CHX counter,Pf growth 48h,Pf growth 96h
CC1CC(N(C(=O)c2ccc(Cl)cc2)c2ccccc2)c2ccccc2N1C(=O)c1ccco1 (stereo unspecified),-6,-1,.,9.3µM*
Cc1c(C(=O)N2CCN(c3ccc(F)cc3)CC2)sc2ncnc(N3CCN(c4ccccn4)CC3)c12,-3,-2,10µM*,12%
CCn1c2ccc(F)cc2c2nnc(NN)nc21,-9,-1,?,3.7µM*
COc1cc(OC)c(N(C)C(=O)c2cn(C)c(=O)c3cc(OC)c(OC)cc23)cc1Cl,-3,-1,.,23%
CCc1cccc(C)c1NC(=O)CO/N=C(\N)CC(=O)NC1CCCCC1,-4,-2,?,?
CCN1CC(c2ccccc2)C(c2ccc(Cl)cc2)=N1 (stereo unspecified),11,-2,-16%,-14%
